PMC12214610

Columns and labels:
[1] = molecular target: Large ribosomal subunit protein uL5 (UniProt P62399)
[2] = molecular target: Small ribosomal subunit protein bS1 (UniProt P0AG67)
[3] = molecular target: Large ribosomal subunit protein bL9 (UniProt P0A7R1)
[4] = molecular target: Small ribosomal subunit protein uS8 (UniProt P0A7W7)
[5] = molecular target: Large ribosomal subunit protein eL6 (UniProt Q02878)
[6] = molecular target: Adenylyl cyclase-associated protein 1 (UniProt Q01518)
[7] = molecular target: Large ribosomal subunit protein eL24 (UniProt P83731)
[8] = molecular target: Small ribosomal subunit protein uS11 (UniProt P62263)
[9] = molecular target: Small ribosomal subunit protein uS4 (UniProt P46781)
[10] = molecular target: DNA-binding protein HU-beta (UniProt P0ACF4)
[11] = molecular target: 30S ribosome-binding factor (UniProt P0A7G2)
[12] = molecular target: Large ribosomal subunit protein uL24 (UniProt P60624)
[13] = molecular target: Small ribosomal subunit protein uS13 (UniProt P0A7S9)
Cofilin-1 = Cofilin-1 (UniProt P23528)
[14] = molecular target: Large ribosomal subunit protein uL4 (UniProt P36578)
[15] = molecular target: Large ribosomal subunit protein uL22 (UniProt P61175)
[16] = molecular target: Small ribosomal subunit protein bS21 (UniProt P68679)
[17] = molecular target: Large ribosomal subunit protein uL2 (UniProt P60422)
[18] = molecular target: Large ribosomal subunit protein eL20 (UniProt Q02543)
[19] = molecular target: Small ribosomal subunit protein uS3 (UniProt P0A7V3)
[20] = molecular target: Small ribosomal subunit protein uS5 (UniProt P0A7W1)
Actin, cytoplasmic 2 = Actin, cytoplasmic 2 (UniProt P63261)
[21] = molecular target: Heat shock 70 kDa protein 1B (UniProt P0DMV9)
[22] = molecular target: Heat shock cognate 71 kDa protein (UniProt P11142)
[23] = molecular target: Peptidyl-prolyl cis-trans isomerase A (UniProt P62937)
[24] = molecular target: Large ribosomal subunit protein eL36 (UniProt Q9Y3U8)
[25] = molecular target: Small ribosomal subunit protein uS19 (UniProt P0A7U3)
[26] = molecular target: Elongation factor 1-alpha 1 (UniProt P68104)

Heat shock cognate 71 kDa protein, sequence (P11142 whole entry): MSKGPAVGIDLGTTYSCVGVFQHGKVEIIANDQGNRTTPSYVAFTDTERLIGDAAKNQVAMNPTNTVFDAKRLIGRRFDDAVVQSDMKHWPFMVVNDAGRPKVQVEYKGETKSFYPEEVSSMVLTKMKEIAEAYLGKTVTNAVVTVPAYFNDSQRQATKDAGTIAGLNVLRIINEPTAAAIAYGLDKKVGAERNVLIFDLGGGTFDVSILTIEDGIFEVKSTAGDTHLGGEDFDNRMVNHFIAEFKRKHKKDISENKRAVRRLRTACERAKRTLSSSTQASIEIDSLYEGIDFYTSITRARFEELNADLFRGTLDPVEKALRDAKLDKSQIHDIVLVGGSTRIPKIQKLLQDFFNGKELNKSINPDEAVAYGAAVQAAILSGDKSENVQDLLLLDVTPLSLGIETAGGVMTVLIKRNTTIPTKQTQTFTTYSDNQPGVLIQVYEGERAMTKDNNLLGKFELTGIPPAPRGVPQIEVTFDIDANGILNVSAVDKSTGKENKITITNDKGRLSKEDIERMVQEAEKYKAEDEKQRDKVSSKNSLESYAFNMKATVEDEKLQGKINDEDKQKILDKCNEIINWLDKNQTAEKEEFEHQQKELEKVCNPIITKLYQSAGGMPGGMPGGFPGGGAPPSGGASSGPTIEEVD
Cofilin-1, sequence (P23528 whole entry): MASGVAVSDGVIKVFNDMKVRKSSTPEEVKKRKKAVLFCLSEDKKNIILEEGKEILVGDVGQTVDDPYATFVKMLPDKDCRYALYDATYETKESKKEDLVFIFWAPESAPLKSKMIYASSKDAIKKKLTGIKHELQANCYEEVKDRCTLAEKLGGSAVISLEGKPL
Heat shock 70 kDa protein 1B, sequence (P0DMV9 whole entry): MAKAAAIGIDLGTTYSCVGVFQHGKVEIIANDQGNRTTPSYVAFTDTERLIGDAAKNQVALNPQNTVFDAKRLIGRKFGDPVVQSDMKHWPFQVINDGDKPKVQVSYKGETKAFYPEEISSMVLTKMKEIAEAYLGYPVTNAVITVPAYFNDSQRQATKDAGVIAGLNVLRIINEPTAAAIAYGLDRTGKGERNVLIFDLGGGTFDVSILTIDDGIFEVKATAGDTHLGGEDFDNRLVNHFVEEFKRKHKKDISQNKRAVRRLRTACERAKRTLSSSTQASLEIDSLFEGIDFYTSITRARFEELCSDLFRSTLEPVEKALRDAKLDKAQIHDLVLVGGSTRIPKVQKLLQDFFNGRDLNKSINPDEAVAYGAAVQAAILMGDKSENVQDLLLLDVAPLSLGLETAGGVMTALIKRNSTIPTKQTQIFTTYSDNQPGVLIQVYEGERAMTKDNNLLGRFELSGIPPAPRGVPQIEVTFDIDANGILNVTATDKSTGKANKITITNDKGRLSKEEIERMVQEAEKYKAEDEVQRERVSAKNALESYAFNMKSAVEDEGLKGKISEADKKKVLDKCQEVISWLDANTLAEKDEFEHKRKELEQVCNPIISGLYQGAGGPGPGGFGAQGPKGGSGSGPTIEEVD
Profilin-1, P07737, sequence (P07737 whole entry): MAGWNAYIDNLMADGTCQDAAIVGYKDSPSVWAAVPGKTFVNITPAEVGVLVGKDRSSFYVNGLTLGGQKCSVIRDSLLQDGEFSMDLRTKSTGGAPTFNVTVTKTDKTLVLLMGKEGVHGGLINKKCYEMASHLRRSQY

Large ribosomal subunit protein bL27, P0A7L8
listed as a hit [1]: yes

Small ribosomal subunit protein uS11, P0A7R9
listed as a hit [2]: yes

Large ribosomal subunit protein bL28, P0A7M2
listed as a hit [3]: yes

Small ribosomal subunit protein uS5, P0A7W1
listed as a hit [4]: yes

Large ribosomal subunit protein eL28, P46779
listed as a hit [5]: yes

Actin, alpha skeletal muscle, P68133
listed as a hit [6]: yes

Large ribosomal subunit protein uL4, P36578
listed as a hit [7]: yes | listed as a hit [8]: yes | listed as a hit [9]: yes

Large ribosomal subunit protein bL19, P0A7K6
listed as a hit [10]: yes

Small ribosomal subunit protein uS9, P0A7X3
listed as a hit [2]: yes

Small ribosomal subunit protein uS7, P02359
listed as a hit [11]: yes | listed as a hit [12]: yes | listed as a hit [2]: yes | listed as a hit [13]: yes

Profilin-1, P07737
listed as a hit (Cofilin-1): yes

Large ribosomal subunit protein uL16, P27635
listed as a hit [14]: yes | listed as a hit [9]: yes

Large ribosomal subunit protein bL32, P0A7N4
listed as a hit [15]: yes

Small ribosomal subunit protein bS18, P0A7T7
listed as a hit [16]: yes

Large ribosomal subunit protein bL9, P0A7R1
listed as a hit [17]: yes

Small ribosomal subunit protein uS4, P46781
listed as a hit [18]: yes

Small ribosomal subunit protein uS2, P0A7V0
listed as a hit [19]: yes | listed as a hit [4]: yes

Small ribosomal subunit protein uS19, P0A7U3
listed as a hit [1]: yes

Small ribosomal subunit protein uS4, P0A7V8
listed as a hit [20]: yes

Polyubiquitin-B, P0CG47
listed as a hit (Actin, cytoplasmic 2): yes | listed as a hit [21]: yes | listed as a hit [22]: yes | listed as a hit [23]: yes

Small ribosomal subunit protein uS10, P0A7R5
listed as a hit [2]: yes | listed as a hit [19]: yes

Large ribosomal subunit protein eL15, P61313
listed as a hit [24]: yes

Large ribosomal subunit protein bL31, P0A7M9
listed as a hit [1]: yes | listed as a hit [25]: yes

Peptidyl-prolyl cis-trans isomerase A, P62937
listed as a hit [26]: yes

Elongation factor 2, P13639
listed as a hit (Actin, cytoplasmic 2): yes | listed as a hit [26]: yes
